The results in this text go back to PubChem BioAssay (NCATS).

In test [1] the target is Lysosomal acid glucosylceramidase (Homo sapiens) (UniProt P04062). Put plainly: Glucocerebrosidase-p2 (AID 348; in the data active means potency below about 10 µM; further: potency means the concentration at half of the fitted maximal effect). To be noted: purified GBA, blue fluorogenic substrate, 40 min. In outline: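 Normal human glucocerebrosidase (0.2 nM) with blue fluorogenic substrate (80 uM final) in citrate/phosphate pH 5.9 with 10mM sodium taurocholate, 0.01% tween-20; 40 min RT, NaOH/glycine stop; fluorescence Ex 365/Em 440; AC50 from a titration from 0.6 nM upwards.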
Lysosomal acid glucosylceramidase (Homo sapiens), sequence (P04062 whole entry, looked up): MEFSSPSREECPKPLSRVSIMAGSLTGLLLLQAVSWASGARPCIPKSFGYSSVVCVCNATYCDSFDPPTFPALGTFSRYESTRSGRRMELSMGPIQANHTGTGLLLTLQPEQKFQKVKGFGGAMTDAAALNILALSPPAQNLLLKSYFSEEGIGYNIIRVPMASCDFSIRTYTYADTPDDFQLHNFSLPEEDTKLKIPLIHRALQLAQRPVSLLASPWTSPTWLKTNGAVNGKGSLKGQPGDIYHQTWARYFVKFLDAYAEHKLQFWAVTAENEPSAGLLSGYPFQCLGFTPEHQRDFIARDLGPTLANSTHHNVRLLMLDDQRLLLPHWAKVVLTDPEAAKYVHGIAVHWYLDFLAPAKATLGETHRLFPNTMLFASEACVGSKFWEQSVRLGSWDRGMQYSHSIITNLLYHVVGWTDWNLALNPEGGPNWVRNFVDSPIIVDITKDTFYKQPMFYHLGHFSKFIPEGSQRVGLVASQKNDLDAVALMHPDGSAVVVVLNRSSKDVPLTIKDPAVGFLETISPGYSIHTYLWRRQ

Test [2] is described as follows: AP1 Signaling Pathway (AID 357). Further: on the % scale 0 is the no-effect control and ±100 the full control effect. The following applies: ME-180 AP-1-bla reporter, EGF-induced, beta-lactamase ratio, 5 h; at 7.69 µM (top of the series) unless noted. In outline: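 ME-180 cells with beta-lactamase reporter under AP-1 response element, stimulated with EC50 EGF; compounds tested in titration series, 5 h at 37 °C. CCF4 substrate added 2.5 h at room temperature; 460/530 nm emission ratio gave %activity and AC50.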

For test [3], the target named is Cytochrome P450 1A2 (Homo sapiens) (UniProt P05177). Put plainly: p450-cyp1a2 (AID 410; calls by dose curve; further: potency means the concentration at half of the fitted maximal effect). To be noted: recombinant CYP1A2, luciferin-ME demethylation, luminescence; series mostly up to 57 µM. An outline of the steps: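 20nM CYP1A2, 100uM Luciferin-ME (=Km), 100mM KPO4; cpd 10 min RT; +NADPH regen, 60 min RT; stop/detect 20 min; luminescence. Normalized to furafylline 57 uM = full inhibition.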
Cytochrome P450 1A2 (Homo sapiens), sequence (P05177 whole entry, looked up): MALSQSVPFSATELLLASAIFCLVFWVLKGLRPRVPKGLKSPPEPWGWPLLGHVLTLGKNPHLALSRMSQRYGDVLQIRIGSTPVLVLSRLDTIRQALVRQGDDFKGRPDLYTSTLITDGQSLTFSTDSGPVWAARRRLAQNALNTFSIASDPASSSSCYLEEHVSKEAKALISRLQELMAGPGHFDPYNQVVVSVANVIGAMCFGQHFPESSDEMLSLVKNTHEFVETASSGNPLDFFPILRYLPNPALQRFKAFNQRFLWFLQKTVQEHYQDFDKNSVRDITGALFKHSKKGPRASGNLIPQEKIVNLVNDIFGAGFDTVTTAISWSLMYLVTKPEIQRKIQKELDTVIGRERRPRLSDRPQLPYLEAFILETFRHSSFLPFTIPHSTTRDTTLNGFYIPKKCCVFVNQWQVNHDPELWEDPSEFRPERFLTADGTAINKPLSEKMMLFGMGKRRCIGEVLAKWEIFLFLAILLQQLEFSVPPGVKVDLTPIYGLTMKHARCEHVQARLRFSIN

Test [4] is described as follows: NFAT Signaling Pathway (AID 444).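 Further: carbachol stimulus at about its EC50 of 1 µM final; on the % scale 0 is the no-effect control and ±100 the full control effect.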 The following applies: Jurkat NFAT-bla M1, carbachol, beta-lactamase ratio, 5 h; at 7.69 µM (top of the series) unless noted. An outline of the steps: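 Jurkat cells with NFAT-driven β-lactamase reporter and co-expressed M1 receptor, stimulated with carbachol (final 1 uM, ~EC50), compound titration, 5 h at 37 °C. CCF4 loaded 1 h at RT; 460/530 nm ratio gave %activity and AC50.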

Test [5] in a line: Stat Signaling Pathway (AID 446).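 Further: ME-180 cervical cancer cells given 40 pM IL-6 alongside compound; SIE-controlled beta-lactamase reporter measured as 460/530 nm FRET emission ratio; on the % scale 0 is the no-effect control and ±100 the full control effect.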 To be noted: ME-180 (cervical carcinoma) SIE beta-lactamase reporter, IL-6 stimulated, 5 h; at 7.69 µM (top of the series) unless noted. In outline:
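Normalization used AC90 stimulation (300 pM IL-6) and AC90 inhibition (125 nM pan-JAK inhibitor at 40 pM IL-6). The underlying signal is SIE-driven beta-lactamase in ME-180 cells after 5 h IL-6 exposure with compound.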

The target of test [6] is Glucocorticoid receptor (Homo sapiens) (UniProt P04150). Put plainly: GR-GFP Redistribution (AID 450;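 active means compounds whose dose series gives a full or clear partial fitted curve of increased nuclear translocation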; further: potency means the concentration at half of the fitted maximal effect). The following applies: U2OS GR-GFP nuclear translocation, laser cytometry, 2 h.
Glucocorticoid receptor (Homo sapiens), sequence (P04150 whole entry, looked up, the tested form may be a part): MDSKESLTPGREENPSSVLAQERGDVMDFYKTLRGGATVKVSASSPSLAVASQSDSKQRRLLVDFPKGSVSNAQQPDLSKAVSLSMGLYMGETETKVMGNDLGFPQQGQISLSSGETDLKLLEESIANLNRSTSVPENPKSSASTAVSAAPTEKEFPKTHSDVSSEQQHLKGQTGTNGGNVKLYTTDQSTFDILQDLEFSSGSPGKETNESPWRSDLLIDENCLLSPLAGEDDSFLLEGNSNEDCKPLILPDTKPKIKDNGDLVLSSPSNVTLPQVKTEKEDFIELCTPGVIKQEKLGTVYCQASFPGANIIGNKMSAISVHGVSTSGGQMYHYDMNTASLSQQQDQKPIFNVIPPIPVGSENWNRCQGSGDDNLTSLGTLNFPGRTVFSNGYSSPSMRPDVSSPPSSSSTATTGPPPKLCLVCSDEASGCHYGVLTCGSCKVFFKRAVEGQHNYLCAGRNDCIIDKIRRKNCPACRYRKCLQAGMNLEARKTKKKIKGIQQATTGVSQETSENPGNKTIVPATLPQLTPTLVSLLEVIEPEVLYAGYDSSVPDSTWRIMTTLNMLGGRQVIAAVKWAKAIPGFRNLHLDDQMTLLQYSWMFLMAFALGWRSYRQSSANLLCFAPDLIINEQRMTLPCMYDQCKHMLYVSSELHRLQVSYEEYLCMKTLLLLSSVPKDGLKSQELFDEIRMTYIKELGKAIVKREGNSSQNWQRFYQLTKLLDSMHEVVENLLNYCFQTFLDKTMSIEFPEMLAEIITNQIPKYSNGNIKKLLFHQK
Test [7] has the same target. Put plainly: GR-EFC Redistribution (AID 451; calls by dose curve; further: potency means the concentration at half of the fitted maximal effect). The following applies: CHO-K1 GR-EFC translocation, beta-gal luminescence, 2 h. An outline of the steps: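 CHO-K1 cells expressing nuclear EA and GR-ED fragments of b-gal; compounds titrated up to 46 uM final, 2 h at 37 C. GR nuclear translocation read as complemented b-gal luminescence after 1 h RT detection.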
For test [8], the target named is Mitogen-activated protein kinase 10 (Mus musculus) (UniProt Q61831). As to the kind of experiment: JNK3 AlphaScreen Assay (AID 530).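 Further: kinase came from lysate of stimulated human HepG2 cells; signal reports phosphorylation of biotinylated GST-cJun 1-79 at Ser73 with 10 µM ATP; on the % scale 0 is the no-effect control and ±100 the full control effect.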 To be noted: JNK3 lysate, c-Jun phosphorylation; series mostly up to 57.1 µM. An outline of the steps: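 HepG2 lysate (IL-1b/TNFa pre-activated) + biotin-GST-cJun 1-79 + anti-pSer73 cJun; cpd titration, 15 min RT; ATP 10 uM start; Tris pH 7.6, MgCl2, DTT, vanadate; beads in EDTA buffer; AlphaScreen.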
On the technique in general: Bead proximity is the source of the signal in Alpha formats.

Test [9] concerns the target Cytochrome P450 3A4 (Homo sapiens) (UniProt P08684). Put plainly: qHTS Assay for Inhibitors and Substrates of Cytochrome P450 3A4 (AID 884; active means well fitted curve in the direction sought with a large enough effect; an effect the other way counts as inactive or inconclusive; further: potency means the concentration at half of the fitted maximal effect; nearly all actives have a fitted effect of over 50% in size). To be noted: recombinant CYP3A4, Luciferin-PPXE luminescence; series mostly up to 57.1 µM. An outline of the steps: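 Luminescent readout of luciferin produced by CYP3A4 (20 nM) dealkylation of Luciferin-PPXE, 25 uM (its KM). NADPH-driven reaction ran 60 min at RT after 10 min compound preincubation; data scaled to 57 uM ketoconazole as 100% inhibition.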
(In general: Quantitative high-throughput screening tests each substance at several concentrations.)

Test [10] has the same target. As to the kind of experiment: qHTS Assay for Activators of Cytochrome P450 3A4 (AID 885; active means well fitted curve in the direction sought with a large enough effect; an effect the other way counts as inactive or inconclusive; further: nearly all actives have a fitted effect of over 65% in size). The following applies: recombinant CYP3A4, Luciferin-PPXE luminescence, 60 min; series mostly up to 57.1 µM. An outline of the steps:
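Human CYP3A4 dealkylates Luciferin-PPXE to luciferin, which luciferase detection converts to light. Substrate was at its KM (25uM), buffer 200mM KPO4, reaction 60 min at RT.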

The nature of test [11]: Confirmation and Secondary Assay for Modulators of Hemoglobin Beta Chain Splicing at IVS2 654 locus (AID 910; active means well fitted curve in the direction sought with a large enough effect; an effect the other way counts as inactive or inconclusive;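 further: HeLa cells stably carrying EGFP split by mutant beta-globin IVS2-654 intron; % of control where 0% means no effect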). The following applies: HeLa EGFP-654 splicing reporter, GFP fluorescence, 48 h; series mostly up to 38.3 µM. An outline of the steps:
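HeLa cells stably expressing EGFP interrupted by β-globin IVS2-654 intron, seeded overnight in Opti-MEM/2% FCS, then treated 2 days at 37 °C. Restored splicing read as total peak GFP intensity per well by laser scanning cytometry (488 nm excitation, 500–520 nm emission); 500 nM antisense PNA as control.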

Test [12] is described as follows: Confirmation and Secondary Assay for Modulators of Hemoglobin Beta Chain Splicing at IVS2 705 locus (AID 930; active means well fitted curve in the direction sought with a large enough effect; an effect the other way counts as inactive or inconclusive;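 further: HeLa cells stably expressing the EGFP-705 splicing reporter; % of control where 0% means no effect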). The following applies: HeLa EGFP-705 splicing reporter, GFP fluorescence, 48 h; series mostly up to 38.3 µM. An outline of the steps: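 Splice-correction reporter: EGFP cDNA split by beta-globin intron 2 bearing the 705 mutation, stably in HeLa. Compound incubation 2 days, 37C; fluorescent objects 5-250 µm summed per well.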

Test [13] can be described thus: qHTS Assay for Lipid Storage Modulators (AID 1519; calls by dose curve). To be noted: Drosophila S3 cells, BODIPY lipid droplet/cell ratio, laser cytometry, cells loaded with oleic acid; for activity change, negative = inhibition: at 57.5 µM (top of the series). An outline of the steps: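 Cells seeded at 5,000 per well were treated with compounds over a concentration series and loaded with oleic acid (400 uM, as added). Lipid droplet fluorescence (488 nm excitation, 500-530 nm channel) was read by laser-scanning cytometry and normalized to 20 uM Triacsin C.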

In test [14] the target is Ubiquitin carboxyl-terminal hydrolase 1 (Homo sapiens) (UniProt O94782). As to the kind of experiment: Inhibitors of USP1/UAF1: Pilot qHTS (AID 504865; active means well fitted curve in the direction sought with a large enough effect; an effect the other way counts as inactive or inconclusive; further: nearly all actives have a fitted effect of over 35% in size; further: potency means the concentration at half of the fitted maximal effect). To be noted: purified USP1/UAF1, Ub-rhodamine cleavage fluorescence; series mostly up to 54.9 µM. An outline of the steps:
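In 50mM HEPES pH 7.8 containing 0.5mM EDTA, 1mM TCEP, 0.1 mg/ml BSA and 0.01% Tween-20, 1nM USP1/UAF1 is exposed to compound for 15 min, then Ub-Rho (150nM final) is added and fluorescence is read over time.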

A short description of test [15]: Primary qHTS for small molecule stabilizers of the endoplasmic reticulum resident proteome: Secreted ER Calcium Modulated Protein (SERCaMP) assay (AID 1508630; active means well fitted curve in the direction sought with a large enough effect; an effect the other way counts as inactive or inconclusive; further: on the % scale 0 is the no-effect control and ±100 the full control effect). The following applies: SH-SY5Y GLuc-SERCaMP (Gaussia luciferase released on ER calcium loss) secretion, thapsigargin, luminescence; series mostly up to 38.4 µM. In outline:
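The SH-SY5Y reporter protocol was run at 3 concentrations up to 38.3 uM (primary) or 11 concentrations (follow-up): 16 h compound, 100 nM thapsigargin for 4 h, then extracellular luciferase luminescence.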

Test [16] has as its target 3',5'-cyclic-AMP phosphodiesterase 4B (Homo sapiens) (UniProt Q07343). Put plainly: qHTS Assay for Inhibitors of PDE-IV (AID 607; active means well fitted activation curve with a large enough effect in the main read-out, with a control signal flat, not every such curve was filed as active; further: % of control where 0% means no effect). To be noted: HEK293 ACTOne CNG channel cells, membrane potential fluorescence; series mostly up to 22.9 µM. An outline of the steps:
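HEK293 ACTOne cells with CNG channel (1000/well), endogenous PDE4; membrane potential dye, compounds up to 22.9 uM final. Fluorescence Ex 535/Em 590; RO 20-1724 (100 uM final) as reference.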

For test [17], the target named is Cytochrome P450 2C9 (Homo sapiens) (UniProt P11712). Put plainly: qHTS Assay for Inhibitors and Substrates of Cytochrome P450 2C9 (AID 883; active means well fitted curve in the direction sought with a large enough effect; an effect the other way counts as inactive or inconclusive; further: potency means the concentration at half of the fitted maximal effect; nearly all actives have a fitted effect of over 60% in size). To be noted: recombinant CYP2C9, luciferin-H luminescence, 60 min; series mostly up to 57.1 µM. An outline of the steps: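 Human CYP2C9 (10nM) with Luciferin-H at 100uM (its KM) in 25mM KPO4; compound preincubated 10 min at 37C, then NADPH regeneration for 60 min at 37C. Luciferin read by luminescence after detection reagent; normalized to 57uM sulphaphenazole as full inhibition.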
Cytochrome P450 2C9 (Homo sapiens), sequence (P11712 whole entry, looked up): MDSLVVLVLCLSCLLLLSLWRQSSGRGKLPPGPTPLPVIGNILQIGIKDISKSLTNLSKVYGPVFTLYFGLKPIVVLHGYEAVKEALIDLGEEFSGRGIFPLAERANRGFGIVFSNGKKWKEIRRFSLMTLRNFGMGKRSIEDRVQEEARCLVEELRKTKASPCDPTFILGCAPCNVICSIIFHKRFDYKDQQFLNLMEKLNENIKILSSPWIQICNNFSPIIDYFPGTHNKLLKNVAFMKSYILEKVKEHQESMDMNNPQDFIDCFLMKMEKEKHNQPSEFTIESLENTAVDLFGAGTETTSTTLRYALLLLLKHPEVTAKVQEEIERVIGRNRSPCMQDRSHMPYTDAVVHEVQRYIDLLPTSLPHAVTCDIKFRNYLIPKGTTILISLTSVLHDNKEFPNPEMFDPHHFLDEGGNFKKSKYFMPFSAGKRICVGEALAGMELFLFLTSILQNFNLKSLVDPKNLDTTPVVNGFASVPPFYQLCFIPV

Test [18] has as its target Cytochrome P450 2C19 (Homo sapiens) (UniProt P33261). Put plainly: qHTS Assay for Inhibitors and Substrates of Cytochrome P450 2C19 (AID 899; active means well fitted curve in the direction sought with a large enough effect; an effect the other way counts as inactive or inconclusive; further: potency means the concentration at half of the fitted maximal effect; nearly all actives have a fitted effect of over 60% in size). The following applies: recombinant CYP2C19, luciferin-H EGE luminescence; series mostly up to 57.1 µM. In outline: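 5 nM human CYP2C19 with 10uM Luciferin-H EGE (at KM) in 50mM KPO4, compound preincubated 10 min at 37C, then NADPH regeneration for 60 min at 37C. Luciferin read by luminescence after detection reagent; normalized to 57uM ketoconazole as full inhibition.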

[19] abbreviates: measured here: cell count channel max response.
The mark [20] stands for this setting: measured here: lipid channel max response.

Molecules are shown by their SMILES. Records with an inconclusive call do not appear. Activity calls are given as the source filed them. Unless noted, the call rests on the fitted dose curve; in most records, active means well fitted curve in either direction with a large enough effect (not every such curve was filed as active); inconclusive means small, poorly fitted or top-dose-only effect, or another doubt; inactive means flat fitted curve, though single readings scatter. Bounds are passed on as bounds.

3',5'-cyclic-AMP phosphodiesterase 4B (Homo sapiens), sequence (Q07343 whole entry, looked up): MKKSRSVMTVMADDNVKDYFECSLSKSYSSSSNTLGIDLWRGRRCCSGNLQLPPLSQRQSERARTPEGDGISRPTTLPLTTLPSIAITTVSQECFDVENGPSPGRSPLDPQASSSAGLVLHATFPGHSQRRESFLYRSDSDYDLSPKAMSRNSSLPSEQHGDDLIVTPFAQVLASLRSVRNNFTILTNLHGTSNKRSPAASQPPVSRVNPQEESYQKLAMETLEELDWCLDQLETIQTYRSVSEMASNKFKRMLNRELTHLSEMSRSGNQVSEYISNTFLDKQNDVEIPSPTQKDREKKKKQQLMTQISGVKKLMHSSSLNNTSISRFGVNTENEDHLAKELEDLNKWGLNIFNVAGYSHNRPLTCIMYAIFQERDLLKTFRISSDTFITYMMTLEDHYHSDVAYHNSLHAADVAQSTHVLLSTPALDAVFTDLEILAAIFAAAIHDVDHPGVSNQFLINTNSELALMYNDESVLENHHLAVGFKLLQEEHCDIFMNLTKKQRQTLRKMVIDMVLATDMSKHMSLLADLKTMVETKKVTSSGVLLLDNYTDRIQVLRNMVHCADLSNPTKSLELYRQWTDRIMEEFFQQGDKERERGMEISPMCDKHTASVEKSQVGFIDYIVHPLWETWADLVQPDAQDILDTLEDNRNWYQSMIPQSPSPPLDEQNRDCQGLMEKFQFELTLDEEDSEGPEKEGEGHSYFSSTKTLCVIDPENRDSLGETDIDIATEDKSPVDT
Cytochrome P450 3A4 (Homo sapiens), sequence (P08684 whole entry, looked up): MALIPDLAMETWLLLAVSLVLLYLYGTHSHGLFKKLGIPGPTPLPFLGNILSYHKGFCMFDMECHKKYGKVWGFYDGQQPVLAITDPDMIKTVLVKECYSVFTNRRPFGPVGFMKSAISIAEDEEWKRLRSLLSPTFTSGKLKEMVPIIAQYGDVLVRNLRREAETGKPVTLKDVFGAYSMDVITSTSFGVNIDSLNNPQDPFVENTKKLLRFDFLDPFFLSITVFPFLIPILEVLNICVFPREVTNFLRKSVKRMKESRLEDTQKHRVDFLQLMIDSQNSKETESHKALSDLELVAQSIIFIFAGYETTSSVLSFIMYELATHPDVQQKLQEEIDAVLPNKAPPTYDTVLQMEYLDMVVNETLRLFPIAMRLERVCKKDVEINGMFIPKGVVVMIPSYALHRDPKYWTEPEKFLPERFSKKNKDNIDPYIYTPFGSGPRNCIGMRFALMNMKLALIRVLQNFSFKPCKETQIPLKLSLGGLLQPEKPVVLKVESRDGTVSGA
Ubiquitin carboxyl-terminal hydrolase 1 (Homo sapiens), sequence (O94782 whole entry, looked up): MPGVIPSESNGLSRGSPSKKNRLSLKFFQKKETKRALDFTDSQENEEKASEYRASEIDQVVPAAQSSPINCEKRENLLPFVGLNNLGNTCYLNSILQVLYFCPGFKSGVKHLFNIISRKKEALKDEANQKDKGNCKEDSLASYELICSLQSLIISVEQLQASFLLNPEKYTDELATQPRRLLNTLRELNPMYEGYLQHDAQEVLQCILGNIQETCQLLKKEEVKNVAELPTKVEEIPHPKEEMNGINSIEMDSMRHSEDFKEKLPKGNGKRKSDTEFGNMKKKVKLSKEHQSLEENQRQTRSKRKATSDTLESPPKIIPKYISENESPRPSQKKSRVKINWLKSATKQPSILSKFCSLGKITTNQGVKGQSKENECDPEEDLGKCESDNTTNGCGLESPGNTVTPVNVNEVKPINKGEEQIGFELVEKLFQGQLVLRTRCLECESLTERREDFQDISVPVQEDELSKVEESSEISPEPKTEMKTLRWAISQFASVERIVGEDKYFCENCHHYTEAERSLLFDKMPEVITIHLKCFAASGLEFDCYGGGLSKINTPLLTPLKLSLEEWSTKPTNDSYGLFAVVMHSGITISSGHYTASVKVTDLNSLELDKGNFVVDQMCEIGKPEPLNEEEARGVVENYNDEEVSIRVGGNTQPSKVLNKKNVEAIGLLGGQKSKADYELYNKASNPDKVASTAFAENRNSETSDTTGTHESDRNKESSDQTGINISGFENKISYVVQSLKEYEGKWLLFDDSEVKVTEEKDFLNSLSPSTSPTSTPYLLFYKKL
Cytochrome P450 2C19 (Homo sapiens), sequence (P33261 whole entry, looked up): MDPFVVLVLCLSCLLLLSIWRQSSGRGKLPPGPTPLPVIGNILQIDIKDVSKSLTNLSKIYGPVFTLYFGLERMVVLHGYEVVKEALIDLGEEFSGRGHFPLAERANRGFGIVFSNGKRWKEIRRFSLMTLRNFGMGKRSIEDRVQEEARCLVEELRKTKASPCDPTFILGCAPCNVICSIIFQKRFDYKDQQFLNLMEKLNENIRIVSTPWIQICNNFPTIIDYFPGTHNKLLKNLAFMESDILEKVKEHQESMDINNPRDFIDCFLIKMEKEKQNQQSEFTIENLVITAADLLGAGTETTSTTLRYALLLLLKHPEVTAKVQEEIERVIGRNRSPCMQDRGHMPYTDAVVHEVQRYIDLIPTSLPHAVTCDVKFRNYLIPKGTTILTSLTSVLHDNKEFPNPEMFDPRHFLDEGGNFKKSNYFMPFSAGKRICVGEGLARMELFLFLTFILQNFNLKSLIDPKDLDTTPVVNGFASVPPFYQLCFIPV

Take `c1cncc(CNc2nc(-c3ccoc3)nc3ccccc23)c1`: the Potency in test [1] is > 11.4 µM (inactive); in test [3], 0.398 µM (active); in [6], > 46 µM (inactive); in [7], > 46 µM (inactive); in test [9], 7.94 µM (active); in test [14] it was 44.7 µM (active). Moreover, the activity change, negative = inhibition in test [2] is 1.41% (inactive); in test [4] it was -9.01% (inactive); in test [13], 12.2% (inactive). Also, the activity, negative = inhibition in test [5] was -4.87% (inactive). The outcome in [8], in test [11] and in test [12] was inactive. In addition, the Potency entry in [10] and in test [15] was “inactive” each time. Also, the max response in [13] (setting [19]) was 2.22%; in test [13] (setting [20]), 16.5%.

Take `Cn1c(=O)cnc2cnc(Oc3ccccc3)nc21`: the Potency was > 11.4 µM (inactive) in [1], 10 µM (active) in test [3], > 9.22 µM (inactive) in [6] and > 46 µM (inactive) in test [7]. Besides, the activity change, negative = inhibition in test [2] was 5.77% (inactive); in test [4] it was 4.94% (inactive); in test [13], 3.92% (inactive). Further, the activity, negative = inhibition in test [5] was -3.04% (inactive). Besides, in test [8], the result was inactive. Besides, the Potency result in [16] and in test [15] was “inactive” throughout. Besides, the max response in [13] (setting [19]) came to 18.8%; in [13] (setting [20]), 25.3%.

`COc1ccc(Oc2ncc3nc(-c4ccc(OC)cc4)c(=O)n(Cc4cccs4)c3n2)cc1`: the Potency in test [1] was > 11.4 µM (inactive); in test [3], 15.8 µM (active); in [6], > 9.22 µM (inactive); in test [7], > 46 µM (inactive). In addition, the values for the activity change, negative = inhibition in test [2], in [4] and in test [13] were -28.2% (inactive), 2.5% (inactive) and 6.95% (inactive), respectively. In addition, in [5], the activity, negative = inhibition was 8.59% (inactive). Moreover, in test [8], the result was inactive. Besides, the Potency result in [16], in test [10] and in [15] was “inactive” each time. The max response in [13] (setting [19]) was 13.2%; in test [13] (setting [20]), 21.9%.

On to `COc1ccc2[nH]cc(CCNc3ncncc3-c3ccc(N(C)C)cc3)c2c1`, for which the Potency in test [1] was > 11.4 µM (inactive); in test [3], 0.251 µM (active); in test [6], > 46 µM (inactive); in test [7] it was > 46 µM (inactive); in test [17], 0.501 µM (active); in test [9], 0.501 µM (active). Further, the Potency in test [18] is 1.58 µM (active). Moreover, the values for the activity change, negative = inhibition in [2], in [4] and in [13] were -27.6% (inactive), 4.01% (inactive) and 5.88% (inactive), respectively. In addition, the activity, negative = inhibition in test [5] was -7.73% (inactive). Moreover, the Potency result in test [10], in [14] and in test [15] was “inactive” each time. For the same molecule, the result in [11] and in [12] was inactive. Besides, the max response in [13] (setting [19]) turned out to be 5.01%; in test [13] (setting [20]) it was 11%.

For the molecule `COCCn1c(=O)c(C)nc2cnc(N3CCNCC3)nc21`, the Potency in test [1] was > 11.4 µM (inactive); in [3], 10 µM (active); in test [6], > 9.22 µM (inactive); in test [7] it was > 46 µM (inactive). Also, the activity change, negative = inhibition in test [2] is -21.3% (inactive); in test [4] it was -18.9% (inactive); in test [13], 1.17% (inactive). Also, the activity, negative = inhibition in test [5] was -2.95% (inactive). Moreover, the result in test [8] was inactive. Moreover, the Potency result in test [16] and in test [15] was “inactive” each time. The max response is 4.65% in test [13] (setting [19]) and 6.84% in test [13] (setting [20]).
